Screening data deposited in PubChem BioAssay by National Center for Advancing Translational Sciences (NCATS).
Hits are enriched below; roughly 8% of the tested compounds scored in any of these assays.
MARV entry inh: qHTS for Inhibitors of binding or entry into cells for Marburg Virus; Potency, µM (series often up to 49.2 µM), usual class: inhibitors; Marburg virus pseudotype entry/binding inhibition, cell-based; AID 720532, 2013; 18,000 tested, 6.5% active
Lassa entry: qHTS for Inhibitors of binding or entry into cells for Lassa Virus; Potency, µM (titrated, usually from 49.2 µM), hits mostly inhibitors; Lassa virus pseudotyped entry inhibition, cell-based qHTS; 18,000 tested, 4.1% active
Hits are given with their value; – = inactive; ? = inconclusive; · = no result shown; ! = a repeat was not active; [ ] = another dose, or the depositor's remark. Calls come from the whole dose curve; tested in HEK293 cells.

SMILES	MARV entry inh	Lassa entry
[O-][n+]1ccccc1SSc1cccc[n+]1[O-]	6.3µM	4µM
CCCCCCN1C[C@H](O)[C@@H](n2cc(-c3ccc(F)cc3)nn2)C[C@H]1c1ccccc1	?	–
N=c1ccn2c(n1)OC1C(O)C(CO)OC12 (stereo not given)	0.708µM	?
CCN1C(=O)N(S(=O)(=O)c2ccc(C)cc2)C(c2ccccc2)C(C(=O)OC)=C1C (stereo not given)	–[8.59 µM]	–[8.59 µM]
CC(C)=CCCC(C)=CCON=C1C[C@@H](O)[C@@H](O)[C@@H]2[C@H]3C(=O)N(Cc4ccc5c(c4)OCO5)C(=O)[C@@H]3CC[C@@H]12	–[8.59 µM]	·
COc1ccc2cc1Oc1ccc(cc1)CC1c3cc(c(OC)cc3CCN1C)Oc1c(OC)c(OC)cc3c1C(C2)N(C)CC3 (stereo not given)	1.58µM	11.2µM
O=S(=O)(c1cccc2c(I)cccc12)N1CCCNCC1	11µM	?
CC(=O)C1CC2C=CCOP(=O)(O2)O1 (stereo not given)	?	–
O=C(CCCN1CCC2(CC1)C(=O)N(Cc1cccc(F)c1)CN2c1ccccc1)c1ccc(F)cc1	8.9µM	16µM
C[C@@H]1CC[C@H]2C(=O)N(Cc3ccccc3)C[C@H](O)CN2[C@@H]1c1ccc(Br)cc1	–[8.59 µM]	–[8.59 µM]
O=c1[nH]c(=O)n([C@@H]2O[C@H](CO)[C@@H](O)[C@H]2O)cc1F	?	10µM
C#CCN1C(=O)CC[C@@]23C1=NC(C(=O)OC)=C(C(=O)OC)[C@@H]2N(Cc1ccccc1)c1ccccc13	–[8.59 µM]	–[8.59 µM]
COC(=O)C1=C(C)N(Cc2ccccc2)C(=NCc2ccc3c(c2)OCO3)NC1CCc1ccccc1 (stereo not given)	–[8.59 µM]	·
COCCN1C(=O)NC(c2ccccc2)C(C(=O)OC)=C1C (stereo not given)	–[8.59 µM]	–[8.59 µM]
COc1cc(OC)c2nc(-c3cc4c(c(OC)c3)OCCN(C(=O)CC3NC(=O)c5ccccc53)C4)cc(C)c2c1 (stereo not given)	–	–
COc1cccc(-c2cc(=O)c3cc(NC(=O)c4ccccc4)ccc3[nH]2)c1	7.08µM	?
COc1cccc([C@@H]2Oc3ccc(Br)cc3C(=O)[C@@H]2O)c1	–[8.59 µM]	–[8.59 µM]
NC[C@@H]1O[C@H](O[C@H]2[C@@H](O)[C@H](O[C@@H]3[C@@H](O)[C@H](N)C[C@H](N)[C@H]3O[C@H]3O[C@H](CN)[C@@H](O)[C@H](O)[C@H]3N)O[C@@H]2CO)[C@H](N)[C@@H](O)[C@@H]1O	–	–
COC(=O)/C=C/C(=O)N[C@@H]1CC[C@@]2(O)[C@H]3Cc4ccc(O)c5c4[C@@]2(CCN3CC2CC2)[C@H]1O5	10µM	28µM
O=S(=O)(c1cccc2c(Cl)cccc12)N1CCCNCC1	8.9µM	?
c1ccc2sc(C3(N4CCCCC4)CCCCC3)cc2c1	11µM	?
CSC[C@H]1CN(CCc2ccccc2)C(=O)[C@H]1CC(=O)Nc1ccccc1	–	–
COc1ccc2cc1Oc1ccc(cc1)C[C@H]1c3cc(c(OC)cc3CCN1C)Oc1c(OC)c(OC)cc3c1[C@@H](C2)N(C)CC3	2.24µM	?
C=C[C@@H](O)C[C@H]1C=C[C@@H]2C[C@H](C=C)OP(=O)(O1)O2	–	–
Clc1cccc(Nc2nnc(-c3ccccc3)c3ccccc23)c1	7.1µM!	3.5µM
SMILES	MARV entry inh	Lassa entry
CC(=O)N[C@@H](CC(=O)N[C@@H](CCC(=O)O)C(=O)O)C(=O)O	–	–
C[C@@H]1[C@@H]2Cc3ccc(O)cc3[C@@]1(C)CCN2CCc1ccccc1	20µM	?
CCOC(=O)CN1C(=O)NC(c2cccc(F)c2)C(C(C)=O)=C1C (stereo not given)	–[8.59 µM]	–[8.59 µM]
CO/N=C(\C(=O)N[C@@H]1C(=O)N2C(C(=O)O)=C(CSc3nc(C)c(CC(=O)O)s3)CS[C@H]12)c1csc(N)n1	–	–
CC(=O)O.CC(=O)O.[Cd]	2.8µM	7.9µM
Cc1ccc(CN2CC(N3CCN(Cc4cccc(C)c4)CC3)CS2(=O)=O)cc1 (stereo not given)	–	–
CCCCCCN1C[C@@H](O)[C@H](n2cc(C3CC3)nn2)C[C@H]1c1ccc(C)cc1	–	·
COc1cccc(CO[C@H]2C=C[C@@H](c3ccccc3)O[C@H]2CO)c1	–[8.59 µM]	–[8.59 µM]
Oc1ccc(Cl)cc1CN1CCOc2c(O)cc(-c3nc4ccccc4s3)cc2C1	–	1.58µM
C[C@H]1CCCC(=O)CCC/C=C/c2c(O)cc(O)cc2C(=O)O1	–	–
COc1cc(C[C@@H]2NCCc3cc(O)c(O)cc32)cc(OC)c1OC	–	–
c1ccc2c(c1)SCc1c-2[nH]c2ccccc12	11µM	?
CCCCCCCc1cc2ccc(F)cc2c2c(C(=O)OC)c(C(=O)OC)c(C(=O)OC)n12	?	–[8.59 µM]
COC(=O)CC=C[C@@H](C)[C@@H](C=NOC[C@@H](O)COCc1ccco1)OC	–[8.59 µM]	–[8.59 µM]
CC(C)=CCc1c2c(c3occ(-c4ccc(O)cc4)c(=O)c3c1O)C=CC(C)(C)O2	22µM	?
C[C@@H]1[C@@H](c2ccccc2)c2cc3ccccc3nc2-c2nc3ccccc3cc2[C@H]1C(=O)N1CCCC1	–[8.59 µM]	–[8.59 µM]
CC1(C)O[C@H]2OC([C@H](O)CON3C(=O)c4ccccc4C3=O)[C@H](O)[C@@H]2O1 (stereo not given in full)	?	–[8.59 µM]
CC1=C(\C=C/C(C)=C/C=C\C(C)=C\C(=O)O)C(C)(C)CCC1	?	–
COc1ccc2c(c1)[C@H](C=Cc1ccccc1)[C@@H]([C@H](O)CO)O2	–[8.59 µM]	–[8.59 µM]
CC(C)C(=O)N[C@@H]1CCCN1C(=O)C=Cc1ccccc1	–[8.59 µM]	·
CC1OC(O[C@@H]2C(O)CC(O[C@@H]3C(O)C[C@@H](OC4CC[C@]5(C)[C@H](CC[C@H]6[C@@H]5CC[C@]5(C)C(C7=CC(=O)OC7)C(O)C[C@@]65O)C4)OC3C)OC2C)CC(O)C1O (stereo not given in full)	0.63µM	5µM
CS(=O)(=O)CCN(CC#N)Cc1ccc(-c2ccc3ncnc(Nc4ccc(OCc5cccc(F)c5)c(Cl)c4)c3c2)o1	–	–
CN1C[C@H](CNC(=O)OCc2ccccc2)C[C@H]2c3cccc4c3c(cn4C)C[C@@H]21	10µM	?
CC[C@H]1CN2CC[C@@H]1C[C@H]2[C@@H](O)c1ccnc2ccc(OC)cc12	?	–
C=CC[C@H]1C[C@H]2CC=CP(=O)(O2)O1	–	–
SMILES	MARV entry inh	Lassa entry
COc1cccc(-n2ncc3c(NN=Cc4cccc(F)c4)ncnc32)c1	–	·
CCN1C(=O)NC(c2cccc(C(F)(F)F)c2)C(C(C)=O)=C1C (stereo not given)	–[8.59 µM]	–[8.59 µM]
COc1ccc(-c2coc3ncnc(N)c23)cc1	–	–
C[C@@H]1[C@H](O)[C@@H](C)/C=C/C=C\C=C\C=C\C=C\C=C\C=C\[C@H](O[C@@H]2O[C@H](C)[C@@H](O)[C@H](N)[C@@H]2O)C[C@@H]2O[C@](O)(C[C@@H](O)C[C@@H](O)[C@H](O)CC[C@@H](O)C[C@@H](O)CC(=O)O[C@H]1C)C[C@H](O)[C@H]2C(=O)O (stereo in doubt)	–	–
C=CCN1c2ccccc2[C@]23CCC(=O)N(CC4CC4)C2=NC(C(=O)OC)=C(C(=O)OC)[C@H]13	–[8.59 µM]	–[8.59 µM]
O=C(O)P(=O)(O)O	–	–
Cc1c(C(=O)N(C)C2CCCCC2)sc2nc3ccc(N)cc3n12	22µM	?
COc1ccc([C@]23Cc4ccccc4[C@H](O2)c2c(cc(-c4ccccc4)oc2=O)O3)cc1	–[8.59 µM]	–[8.59 µM]
CN1C2CCC1CC(OC(=O)C1CCC(C(=O)OC3CC4CCC(C3)N4C)(c3ccccc3)c3ccccc31)C2 (stereo not given)	6.3µM	?
CCC[C@H]1CN(c2ccc(OC)cc2)C(=O)[C@H]1CC(=O)Nc1ccccc1	–	·
CCC(=O)Oc1ccc2c(c1)CC[C@@H]1[C@@H]2CC[C@]2(C)[C@@H](OC(=O)CC)CC[C@@H]12	–	–
Cc1cc2c(OCC(CNC(C)(C)C)OC(=O)c3ccccc3)cccc2[nH]1 (stereo not given)	35µM	–
CN(CCc1ccc(Cl)c(Cl)c1)CC(O)COc1ccc(NS(C)(=O)=O)cc1 (stereo not given)	?	–
O=C1Nc2ccccc2[C@@]12O[C@H](COc1ccccc1)CC1=C2CCC1	–[8.59 µM]	–[8.59 µM]
